Unmarked numbers belong to inactive results. No rule for the calls is given here.

This test deals with Pantothenate synthetase (Mycobacterium tuberculosis (strain ATCC 25618 / H37Rv)) (UniProt P9WIL5). Briefly: Recombinant Mtb pantothenate synthetase (PanC) inhibitors, coupled enzyme, confirmatory (AID 375).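 Also: 0% = full reaction with vehicle and 100% = no enzyme background.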 The note with it: coupled enzyme assay; at 10 µM, active compounds read high.
Chain of Pantothenate synthetase (Mycobacterium tuberculosis (strain ATCC 25618 / H37Rv)) (P9WIL5 whole entry, looked up): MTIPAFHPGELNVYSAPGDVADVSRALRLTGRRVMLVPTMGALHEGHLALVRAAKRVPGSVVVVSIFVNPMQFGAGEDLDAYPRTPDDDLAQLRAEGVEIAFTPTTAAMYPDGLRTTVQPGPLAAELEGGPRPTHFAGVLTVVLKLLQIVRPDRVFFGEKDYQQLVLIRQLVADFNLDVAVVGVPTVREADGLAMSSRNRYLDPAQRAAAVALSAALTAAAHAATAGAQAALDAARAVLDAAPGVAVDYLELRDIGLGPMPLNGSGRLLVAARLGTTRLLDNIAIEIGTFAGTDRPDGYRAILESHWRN
By inhibition is commonly meant the drop in the measured response relative to a control, in per cent. For `CCC(=O)N1CCc2cc(S(=O)(=O)CCC(=O)Nc3c(C)n(C)n(-c4ccccc4)c3=O)ccc21`, the inhibition is 7%.

With `O=S1(=O)C=CC(Nc2cccc(Cl)c2)C1` (stereo not given), the inhibition is 0%.

For the compound `CN=C(C)C1=C(O)C(C(=O)OC)C(C)(C)CC1=O` (stereo not given), the inhibition is 0%.

For the compound `CCCC(=O)O[C@]1(C(=O)COC(C)=O)CC[C@H]2[C@@H]3C[C@H](F)C4=CC(=O)C=C[C@]4(C)[C@@]3(F)[C@@H](O)C[C@@]21C`, the inhibition is 0%.

As to `CC1CCCN(C(=O)CN2C(=O)c3ccccc3C2=O)C1` (stereo not given), the inhibition is 3%.

In the case of `Cn1c(=O)cc(SCC(=O)NCC2CCCO2)c2ccc(Cl)cc21` (stereo not given), the inhibition was 10%.

In the case of `CCN(CC)C(=O)c1sc(NC(=O)c2ccco2)c(C#N)c1C`, the inhibition is 15%.

For `CCOC(=O)N1CCC(=C2c3ccc(Cl)cc3CCc3cccnc32)CC1`, the inhibition is 5%.

Take `COc1ccc(OC)c(C2C(C(=O)Nc3ccc(F)cc3)=C(C)Nc3nc(CCCO)nn32)c1` (stereo not given): the inhibition was 5%.

Consider `O=C(NCCC1=CCCCC1)C1CCN(S(=O)(=O)c2cnc[nH]2)CC1`, for which the inhibition was 2%.

Take `COC(=O)c1ccc(CSc2ncnc3c2nnn3-c2ccc(OC)cc2)o1`: the inhibition is 0%.

`CCCCc1nc2n[nH]c(N)c2c2c1CCCC2`: the inhibition was 0%.

As to `CC(=O)Nc1ccc(S(=O)(=O)N2CCN(c3cc(C)nc4ccccc34)CC2)cc1`, the inhibition was 5%.

For the compound `CCOc1cc(-c2nc(-c3ccc(C)nc3OCC)no2)cc(OCC)c1OCC`, the inhibition was 0%.

Consider `Cc1ccc(NC(=O)CSc2nnc(-c3ccncc3)n2C)cc1C`, for which the inhibition is 0%.

The values above are taken from PubChem BioAssay.
